# A number with no mark means an inactive call. Records with an inconclusive call do not appear. Entries that show only a call come without a potency. Activity calls are given as the source filed them. Unless noted, calls come from the whole dose curve.
# Key:
# [1] = Nuclear factor erythroid 2-related factor 2/antioxidant responsive element (Nrf2/ARE) small molecule agonists: qHTS cell viability counter screen in human keratinocytes (AID 1919968; active = well fitted curve in the direction sought with a large enough effect in the repeat runs; an effect the other way counts as inactive or inconclusive; note: nearly all actives have a fitted effect of over 55% in size; note: potency is the fitted concentration of half-maximal effect)
# Outline: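 In human HaCaT keratinocytes stably expressing an ARE-driven luciferase, compound exposure lasted 23 h at 37 C under 5% CO2. Viable cells are quantified with a protease-based fluorogenic reagent (CellTiter-Fluor) read 1 h after addition.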
# [2] = Nuclear factor erythroid 2-related factor 2/antioxidant responsive element (Nrf2/ARE) small molecule agonists: luciferase reporter gene qHTS assay in human keratinocytes (AID 1919969); note: nearly all actives have a fitted effect of over 35% in size
# [3] = molecular target: Gonadotropin-releasing hormone receptor (Homo sapiens) (UniProt P30968); assay: Human gonadotropin-releasing hormone receptor (GnRHR) small molecule agonists, calcium flux assay in GnRHR-HEK293 cells (AID 1920063); note: nearly all actives have a fitted effect of over 35% in size
# Sequence of Gonadotropin-releasing hormone receptor (Homo sapiens) (P30968 whole entry, looked up): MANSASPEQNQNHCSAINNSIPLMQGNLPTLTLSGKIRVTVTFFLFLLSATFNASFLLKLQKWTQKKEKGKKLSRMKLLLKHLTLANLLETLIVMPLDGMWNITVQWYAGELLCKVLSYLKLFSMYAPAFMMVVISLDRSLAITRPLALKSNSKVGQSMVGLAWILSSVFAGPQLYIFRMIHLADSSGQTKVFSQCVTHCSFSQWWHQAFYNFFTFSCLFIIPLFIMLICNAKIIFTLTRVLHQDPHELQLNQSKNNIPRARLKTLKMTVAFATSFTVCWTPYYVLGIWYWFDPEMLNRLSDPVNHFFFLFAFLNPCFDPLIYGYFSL
# Outline: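 Intracellular calcium rise is the read-out: engineered human GnRHR HEK293 cells, dye-loaded, are exposed to DMSO-dissolved compounds and fluorescence at Ex/Em 480/540 is tracked for 3 min.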
# [4] = molecular target: KiSS-1 receptor (Homo sapiens) (UniProt Q969F8); assay: Human kisspeptin (KISS1R) small molecule agonists, calcium flux assay in KISS1R-HEK293 cells (AID 1920064; active = well fitted curve in the direction sought with a large enough effect in the repeat runs; an effect the other way counts as inactive or inconclusive)
# Sequence of KiSS-1 receptor (Homo sapiens) (Q969F8 whole entry, looked up): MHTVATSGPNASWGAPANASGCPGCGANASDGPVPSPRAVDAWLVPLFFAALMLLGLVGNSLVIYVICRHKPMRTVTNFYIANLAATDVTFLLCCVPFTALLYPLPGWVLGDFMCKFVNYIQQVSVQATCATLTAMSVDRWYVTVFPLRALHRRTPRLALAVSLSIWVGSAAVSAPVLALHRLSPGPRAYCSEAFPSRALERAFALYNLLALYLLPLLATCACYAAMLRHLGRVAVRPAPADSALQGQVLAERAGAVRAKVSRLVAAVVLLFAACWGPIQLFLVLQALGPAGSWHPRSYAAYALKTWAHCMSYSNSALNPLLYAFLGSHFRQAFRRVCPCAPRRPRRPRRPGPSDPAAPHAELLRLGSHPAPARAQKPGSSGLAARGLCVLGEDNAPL
# Outline: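 Concentration-response testing used 15 concentrations in triplicate on human KISS1R-expressing HEK293 cells. Calcium-dependent fluorescence (Ex/Em 480/540) was followed kinetically for 3 min after compound transfer.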
# [5] = G protein-coupled receptor (GPCR) small molecule agonists, calcium flux assay: HEK293 wild type cell line counter screen (AID 1920065)
# Outline: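 Fluorescence intensity signals activation. After overnight (18 h) culture and a 1 h calcium dye load at 37 C, compounds are added by pin tool and the plate read at 480/540 nm for 3 min in 1 s steps.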
# [6] = p53 small molecule agonists, cell-based qHTS assay with rat liver microsomes (AID 1963578)
# Outline: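 p53RE-bla cells, 4,000/well, pre-incubated 5 h, then given compounds plus rat liver microsomes (0.5 mg/mL final) and NADPH (0.5 mg/mL final). Incubation 16 h at 37 C; beta-lactamase reporter read by LiveBLAzer fluorescence after 2 h at room temperature.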
# [7] = p53 small molecule agonists, cell-based qHTS assay with human liver microsomes: qHTS cell viability counter screen (AID 1963579); note: nearly all actives have a fitted effect of over 45% in size
# Outline: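 p53RE-bla cells, 4,000/well, dosed 5 hours after plating, with human liver microsomes (0.5 mg/mL final) plus NADPH (0.5 mg/mL final), 16 hours at 37 C. Viability read as CellTiter-Glo luminescence after 30 min at room temperature.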
# [8] = p53 small molecule agonists, cell-based qHTS assay with rat liver microsomes: qHTS cell viability counter screen (AID 1963580); note: nearly all actives have a fitted effect of over 45% in size
# Outline: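 Counter screen for cytotoxicity under metabolic activation: rat liver microsomes and NADPH, 0.5 mg/mL final each, added with compounds to p53RE-bla HCT-116 cells; 16 h at 37 C, then ATP luminescence read.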
# [9] = p53 small molecule agonists, cell-based qHTS assay: qHTS cell viability counter screen (AID 1963581); note: nearly all actives have a fitted effect of over 45% in size
# Outline: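 Luminescence from CellTiter-Glo, reflecting ATP content, serves as the cytotoxicity measure; it is taken after the 2 h reporter substrate step in HCT-116 p53RE-bla cells dosed for 16 h at 37 C.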
# [10] = p53 small molecule agonists, cell-based qHTS assay (AID 1963582; active = well fitted activation curve with a large enough effect in the signal ratio in the repeat runs, not every such curve was filed as active; the % refers to the signal ratio)
# Outline: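 After plating, p53RE-bla cells sat 5 h in the incubator; compounds or DMSO vehicle were pinned in; a 16 h incubation at 37 C followed; FRET substrate was added and, 2 h later at RT, fluorescence was measured.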
# [11] = cAMP Responsive Elements (CRE) small molecule agonists, cell-based qHTS assay (AID 1963590)
# Outline: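 Compound exposure lasted 3 h at 37 C/5% CO2 in CRE-bla HEK 293T cells grown in assay medium with 10% dialyzed FBS and 25 mM HEPES. Reporter signal came from LiveBLAzer B/G FRET substrate, 2 h, room temperature.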
# [12] = cAMP Responsive Elements (CRE) small molecule antagonists, cell-based qHTS assay (AID 1963591; active = well fitted inhibition curve with a large enough effect in the signal ratio in the repeat runs, not every such curve was filed as active; the % refers to the signal ratio)
# Outline: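 Stimulation used NKH477 at a final 0.25 uM for 3 h in compound-treated CRE-bla HEK293T cells, seeded 18 h beforehand. Reporter activity was measured with LiveBLAzer B/G FRET substrate after 2 h at room temperature.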
# [13] = molecular target: D(2) dopamine receptor (Homo sapiens) (UniProt P14416); assay: Dopamine D2 receptor (DRD2) small molecule agonists, cell-based qHTS assay (AID 1963594); note: nearly all actives have a fitted effect of over 35% in size
# Sequence of D(2) dopamine receptor (Homo sapiens) (P14416 whole entry, looked up): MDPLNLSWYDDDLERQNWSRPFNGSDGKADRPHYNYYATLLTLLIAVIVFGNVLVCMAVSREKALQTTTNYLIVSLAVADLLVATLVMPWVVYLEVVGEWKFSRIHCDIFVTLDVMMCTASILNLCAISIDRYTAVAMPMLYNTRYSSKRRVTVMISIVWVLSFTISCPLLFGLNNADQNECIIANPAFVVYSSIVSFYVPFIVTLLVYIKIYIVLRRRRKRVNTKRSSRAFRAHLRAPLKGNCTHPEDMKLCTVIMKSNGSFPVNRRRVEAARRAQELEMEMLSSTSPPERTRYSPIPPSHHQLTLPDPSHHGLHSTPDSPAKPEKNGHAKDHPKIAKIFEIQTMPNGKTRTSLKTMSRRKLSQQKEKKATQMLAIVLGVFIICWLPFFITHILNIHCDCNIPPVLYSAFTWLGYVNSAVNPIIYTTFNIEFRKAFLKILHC
# Outline: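 HEK293 cells stably expressing DRD2 were cultured 24 h at 37 C, then given Ro20-1724 (0.1 mM final) and compounds for 10 min at room temperature. NKH477 (200nM) was then added for 30 min. cAMP was read by HTRF.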
# [14] = molecular target: D(2) dopamine receptor (Homo sapiens) (UniProt P14416); assay: Dopamine D2 receptor (DRD2) small molecule antagonists, cell-based qHTS assay (AID 1963595; active = well fitted inhibition curve with a large enough effect in the signal ratio in the repeat runs, with a control signal flat; the % refers to the signal ratio)
# Outline: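 Stable D2 receptor HEK293 line, 24 h after seeding. Compound preincubated 10 min, then quinpirole (12 nM) with forskolin analogue NKH477 (200 nM), 30 min, room temperature. Detection by time-resolved FRET of cAMP.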
# [15] = molecular target: Beta-2 adrenergic receptor (Homo sapiens) (UniProt P07550); assay: Adrenergic beta2 receptor (ADRB2) small molecule antagonists, cell-based qHTS assay (AID 1963592); note: nearly all actives have a fitted effect of over 50% in size; note: potency is the fitted concentration of half-maximal effect; for activity change, negative = inhibition: series mostly up to about 92 µM
# Sequence of Beta-2 adrenergic receptor (Homo sapiens) (P07550 whole entry, looked up): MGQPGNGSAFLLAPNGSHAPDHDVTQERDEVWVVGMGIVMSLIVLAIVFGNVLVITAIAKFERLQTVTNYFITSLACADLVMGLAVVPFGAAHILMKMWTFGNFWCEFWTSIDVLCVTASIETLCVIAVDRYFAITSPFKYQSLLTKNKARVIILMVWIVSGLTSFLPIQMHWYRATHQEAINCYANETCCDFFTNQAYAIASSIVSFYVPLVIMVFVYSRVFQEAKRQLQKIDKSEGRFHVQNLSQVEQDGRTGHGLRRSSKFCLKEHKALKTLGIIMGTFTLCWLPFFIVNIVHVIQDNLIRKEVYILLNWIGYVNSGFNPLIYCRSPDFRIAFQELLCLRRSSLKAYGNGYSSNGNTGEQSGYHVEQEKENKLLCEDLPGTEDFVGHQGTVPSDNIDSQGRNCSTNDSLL
# Outline: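 Assay format: CHO-ADRB2 cells, 18-20hr seeding at 37C/5% CO2, then compound plus 1nM isoproterenol agonist mix for 0.5hr RT. Homogeneous time-resolved fluorescence cAMP detection after 1hr, expressed as 665/615 nm ratio.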
# [16] = molecular target: 5-hydroxytryptamine receptor 2A (Homo sapiens) (UniProt P28223); assay: 5-hydroxytryptamine receptor 2A (HTR2A) small molecule antagonists, cell-based qHTS assay (AID 1963586); note: nearly all actives have a fitted effect of over 45% in size; note: potency is the fitted concentration of half-maximal effect
# Sequence of 5-hydroxytryptamine receptor 2A (Homo sapiens) (P28223 whole entry, looked up): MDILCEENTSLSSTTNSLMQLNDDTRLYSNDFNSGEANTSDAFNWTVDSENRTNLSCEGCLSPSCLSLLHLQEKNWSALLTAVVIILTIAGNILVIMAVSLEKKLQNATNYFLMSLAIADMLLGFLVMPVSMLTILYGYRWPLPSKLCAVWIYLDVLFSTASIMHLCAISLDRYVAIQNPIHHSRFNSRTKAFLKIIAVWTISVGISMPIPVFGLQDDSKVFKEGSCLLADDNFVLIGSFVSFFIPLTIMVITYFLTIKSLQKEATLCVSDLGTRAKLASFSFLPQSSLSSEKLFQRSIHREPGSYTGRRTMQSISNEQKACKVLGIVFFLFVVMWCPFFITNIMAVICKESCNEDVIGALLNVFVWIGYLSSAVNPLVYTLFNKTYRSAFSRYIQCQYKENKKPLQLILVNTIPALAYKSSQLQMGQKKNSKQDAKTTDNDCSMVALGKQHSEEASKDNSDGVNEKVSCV
# Outline: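 CHO cells stably expressing human HTR2A were plated for 18 h at 37 C, then loaded with calcium dye for 1 h. Compounds were preincubated 5 min at room temperature before DOI (4 nM solution) was added. Kinetic fluorescence was read for 3 min.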
# [17] = molecular target: Muscarinic acetylcholine receptor M1 (Homo sapiens) (UniProt P11229); assay: Cholinergic receptor muscarinic 1 (CHRM1) small molecule agonists, cell-based qHTS assay (AID 1963589); note: nearly all actives have a fitted effect of over 35% in size
# Sequence of Muscarinic acetylcholine receptor M1 (Homo sapiens) (P11229 whole entry, looked up): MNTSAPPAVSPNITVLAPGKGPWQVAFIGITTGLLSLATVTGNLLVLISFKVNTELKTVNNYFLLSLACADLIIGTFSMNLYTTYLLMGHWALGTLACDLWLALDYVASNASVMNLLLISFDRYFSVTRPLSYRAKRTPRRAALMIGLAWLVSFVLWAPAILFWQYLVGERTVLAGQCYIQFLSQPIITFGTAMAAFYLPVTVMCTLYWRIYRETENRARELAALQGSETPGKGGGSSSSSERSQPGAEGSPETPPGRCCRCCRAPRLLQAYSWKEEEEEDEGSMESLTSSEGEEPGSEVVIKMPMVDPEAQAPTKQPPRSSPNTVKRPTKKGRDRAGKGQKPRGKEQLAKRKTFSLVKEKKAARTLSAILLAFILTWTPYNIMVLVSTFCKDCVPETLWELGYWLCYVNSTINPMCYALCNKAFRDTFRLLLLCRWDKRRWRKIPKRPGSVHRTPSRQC
# Outline: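 Fluorescent calcium dye reports M1 activation in stably transfected CHO cells. Compounds, 15 concentrations, added after 1 h dye loading at 37 C; kinetic reading at 1 sec intervals.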
# [18] = molecular target: Beta-2 adrenergic receptor (Homo sapiens) (UniProt P07550); assay: Adrenergic beta2 receptor (ADRB2) small molecule agonists, cell-based qHTS assay (AID 1963593);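 note: CHO cells stably overexpressing human ADRB2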
# Outline: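 CHO cells stably over-expressing ADRB2 were plated overnight at 37C, then dosed with compounds plus a stimulation mix containing 100uM IBMX and 25uM Ro-20-1724 for 0.5hr at room temperature. cAMP was measured by HTRF competition, 1hr.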
# [19] = molecular target: 5-hydroxytryptamine receptor 2A (Homo sapiens) (UniProt P28223); assay: 5-hydroxytryptamine receptor 2A (HTR2A) small molecule agonists, cell-based qHTS assay (AID 1963587); note: nearly all actives have a fitted effect of over 30% in size
# Outline: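 HTR2A-CHO cells, plated 18 h at 37 C/5% CO2, dye-loaded 1 h at 37 C; compounds in DMSO added by pin tool (agonist mode). Intracellular calcium flux read as kinetic fluorescence on FDSS over 2 min at 1 s intervals.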
# [20] = molecular target: Muscarinic acetylcholine receptor M1 (Homo sapiens) (UniProt P11229); assay: Cholinergic receptor muscarinic 1 (CHRM1) small molecule antagonists, cell-based qHTS assay (AID 1963588); note: nearly all actives have a fitted effect of over 40% in size
# Outline: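 Compounds were tested at 15 concentrations in three independent runs. Dye-loaded CHRM1-CHO cells were exposed 5 min at room temperature before stimulation by acetylcholine added at 50nM. Intracellular calcium was read kinetically on FDSS for 3 min.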
smiles,measurement,setting,value
Cc1cc2cc3c(C)cc(=O)oc3c(C)c2o1,Potency,[1],inactive
same,Potency,[2],inactive
same,Potency,[3],inactive
same,Potency,[4],inactive
same,Potency,[5],inactive
same,Potency,[6],inactive
same,Potency,[7],inactive
same,Potency,[8],inactive
same,Potency,[9],inactive
same,Potency,[10],inactive
same,Potency,[11],inactive
same,Potency,[12],inactive
same,Potency,[13],inactive
same,Potency,[14],inactive
Cc1ccc(C(=O)C(C)CN2CCCCC2)cc1 (configuration not stated),Potency,[1],inactive
same,Potency,[2],inactive
same,Potency,[3],inactive
same,Potency,[4],inactive
same,Potency,[5],inactive
same,Potency,[6],inactive
same,Potency,[7],inactive
same,Potency,[8],inactive
same,Potency,[9],inactive
same,Potency,[10],inactive
same,Potency,[12],inactive
same,Potency,[15],inactive
same,Potency,[13],inactive
CNCc1cc(F)ccc1Oc1ccc(Cl)c(Cl)c1,Potency,[1],27.3 µM (active)
same,Potency,[2],inactive
same,Potency,[3],inactive
same,Potency,[4],inactive
same,Potency,[5],inactive
same,Potency,[6],inactive
same,Potency,[7],inactive
same,Potency,[8],inactive
same,Potency,[9],inactive
same,Potency,[10],inactive
same,Potency,[16],0.266 µM (active)
same,Potency,[17],inactive
same,Potency,[11],inactive
same,Potency,[15],inactive
same,Potency,[18],inactive
Cc1ccccc1C(=O)Nc1ccc(C(=O)N2CCCC(O)c3cc(Cl)ccc32)c(C)c1 (configuration not stated),Potency,[1],inactive
same,Potency,[2],inactive
same,Potency,[3],inactive
same,Potency,[4],inactive
same,Potency,[5],inactive
same,Potency,[6],inactive
same,Potency,[7],inactive
same,Potency,[8],inactive
same,Potency,[9],inactive
same,Potency,[10],inactive
same,Potency,[19],inactive
same,Potency,[20],inactive
same,Potency,[17],inactive
same,Potency,[11],inactive
same,Potency,[12],inactive
same,Potency,[15],inactive
same,Potency,[13],inactive
same,Potency,[14],inactive
Cn1ccc2cc3c(cc21)CCN3C(=O)Nc1cccnc1,"activity change, negative = cytotoxicity",[1],3.31% [at 19 µM]
same,"activity, positive = activation",[2],26.3% [at 19 µM]
same,activity change,[3],"-0.165% [at 11.8 µM, hits give high values]"
same,activation,[4],-2.7% [at 15.8 µM]
same,activation,[5],0.454% [at 11.8 µM]
same,activation,[6],-2.12% [at 13.6 µM]
same,"activity change, negative = cytotoxicity",[7],-7.75% [at 13.5 µM]
same,"activity change, negative = cytotoxicity",[8],-3.54% [at 13.5 µM]
same,"activity change, negative = cytotoxicity",[9],-10.9% [at 13.5 µM]
same,activation,[10],-0.168% [at 13.5 µM]
same,activation,[19],-6.77% [at 15.9 µM]
same,"activity, negative = inhibition",[20],8.54% [at 12.6 µM]
same,activation,[17],-0.375% [at 15.8 µM]
same,activation,[11],13.1% [at 19 µM]
same,"activity change, negative = inhibition",[12],0.0268% [at 18.9 µM]
same,"activity change, negative = inhibition",[15],0.687% [at 19 µM]
same,activation,[18],-9.02% [at 19 µM]
same,activation,[13],16.6% [at 19 µM]
same,"activity change, negative = inhibition",[14],-0.697% [at 18.9 µM]
CCCOc1ccc2c(c1)CC[C@@H]1[C@@H]2CC[C@]2(C)C(OC)CC[C@@H]12 (some centres not stated),Potency,[1],inactive
same,Potency,[2],inactive
same,Potency,[3],inactive
same,Potency,[4],inactive
same,Potency,[5],inactive
same,Potency,[6],inactive
same,Potency,[7],inactive
same,Potency,[8],inactive
same,Potency,[9],inactive
same,Potency,[10],inactive
same,Potency,[16],inactive
same,Potency,[19],inactive
same,Potency,[20],inactive
same,Potency,[17],inactive
same,Potency,[11],inactive
same,Potency,[15],inactive
same,Potency,[18],inactive
same,Potency,[13],inactive
CC1CC(=O)NN=C1c1ccc(NCC(C)(C)NCC(O)COc2cc(Cl)ccc2C#N)cc1 (configuration not stated),Potency,[1],inactive
same,Potency,[2],inactive
same,Potency,[3],inactive
same,Potency,[4],inactive
same,Potency,[5],inactive
same,Potency,[6],inactive
same,Potency,[7],inactive
same,Potency,[8],inactive
same,Potency,[9],inactive
same,Potency,[10],inactive
same,Potency,[19],inactive
same,Potency,[20],inactive
same,Potency,[17],inactive
same,Potency,[15],5.31 µM (active)
same,Potency,[14],inactive

# Reference: PubChem BioAssay (Tox21)
